Screening results deposited in PubChem by several laboratories.
rCAG RNA binder: r(CAG) repeat RNA binding; TO-PRO-1 dye displacement fluorescence; inhibition, % at 3 µM; 1.3% of 370,000 active; AID 651821;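 active = inhibition above the plate cutoff, the mean of all test compounds on that plate plus 3 SD, cut at about 35% in these data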;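 note: 0% = DMSO alone and 100% = 100 µM mitoxantrone as full dye displacement; higher means more dye released from RNA so lower well fluorescence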
AHR activator: activators of human aryl hydrocarbon receptor | activation, % at 5 µM | AHR-responsive luciferase reporter cells, luminescence | P35869 | 2.5% of 320,000 active; in the data active = activation above about 47%;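 note: 0% = vehicle wells and 100% = reference agonist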
NR3A LBD binder: NR3A (human) ligand-binding domain modulation | 2.5% of 340,000 active | AID 1259313 | NR3A LBD differential scanning fluorimetry, Tm shift; 0% = protein alone, 100% = glycine-bound protein | Tm shift relative to glycine control, % at 25 µM;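 active = melting temperature shift of at least 10% of the positive control shift, at one fixed dose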
ADAM10 inh: ADAM10 inhibition, QFRET primary screen | O14672 | recombinant ADAM10, EDANS/DABCYL FRET peptide cleavage, 3 h | inhibition, % at 7 µM | 0.62% of 370,000 active;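 active = inhibition above a per-campaign cutoff equal to the mean of compounds falling between control-based bounds plus 3 SD, cut at about 20% in these data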;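 note: 0% = DMSO wells while the 100% control is not disclosed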
Target sequence (O14672 214-748 limits assumed): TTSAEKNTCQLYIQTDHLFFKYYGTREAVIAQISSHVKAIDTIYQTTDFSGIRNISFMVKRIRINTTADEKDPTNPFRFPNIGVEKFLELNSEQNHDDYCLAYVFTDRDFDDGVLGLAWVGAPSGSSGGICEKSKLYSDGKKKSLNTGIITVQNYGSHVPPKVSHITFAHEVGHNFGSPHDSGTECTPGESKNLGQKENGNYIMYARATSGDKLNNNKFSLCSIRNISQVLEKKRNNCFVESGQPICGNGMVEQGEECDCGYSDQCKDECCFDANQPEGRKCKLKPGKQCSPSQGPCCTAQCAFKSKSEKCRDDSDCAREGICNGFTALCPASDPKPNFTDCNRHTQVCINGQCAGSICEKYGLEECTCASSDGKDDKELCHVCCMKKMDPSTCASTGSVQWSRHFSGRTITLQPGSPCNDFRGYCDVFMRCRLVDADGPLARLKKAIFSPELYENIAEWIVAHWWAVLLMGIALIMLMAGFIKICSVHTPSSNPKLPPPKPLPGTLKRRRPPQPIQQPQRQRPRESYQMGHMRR
KLK7 zymogen act: activators of human kallikrein-7 zymogen; P49862; activation, % at 7 µM; AID 652039; purified proKLK7, EDANS-DABCYL substrate fluorescence; 100% is mature enzyme control, 0% vehicle; 0.9% of 370,000 active;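 active = activation above the mean of all tested compounds plus 3 SD, computed per campaign excluding outliers beyond control limits, cut at about 13% in these data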
ADAM17 inh: inhibitors of human ADAM17; P78536; recombinant ADAM17, EDANS/DABCYL FRET peptide cleavage; inhibition, % at 6.95 µM; 0.83% of 370,000 active;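 active = inhibition above the mean of compounds lying between control limits plus 3 SD, set per campaign, cut at about 8.5% in these data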;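 note: 0% = DMSO-only wells as the low control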
Numbers without * were called inactive. Sampled rows, rich in hits. Any-hit rate of the full collection: about 7%.

Results for Fc1ccc(C2=Nn3c(nnc3C3CCCCC3)SC2)cc1 ?
rCAG RNA binder: -1; ADAM10 inh: 0; KLK7 zymogen act: 0; ADAM17 inh: -2

What do the screens show for `COc1ccc(OCCCC(=O)Nc2ccc(N3CCOCC3)cc2)cc1`?
rCAG RNA binder: 0; AHR activator: 4; NR3A LBD binder: 28*; ADAM10 inh: 2; KLK7 zymogen act: 0; ADAM17 inh: -3

How did CCCC[C@H]1C2CC(OC(=O)Nc3ccc(F)cc3)C(C2)[C@H]2CCCCN21 (stereo partly drawn) do in these assays?
rCAG RNA binder: 6; ADAM10 inh: -9; KLK7 zymogen act: 0; ADAM17 inh: -13

Results for COCCN1Cc2cccc(C(=O)Nc3cccc(OC)c3)c2C1=O ?
rCAG RNA binder: 4; AHR activator: -12; NR3A LBD binder: 19*; ADAM10 inh: 5; KLK7 zymogen act: 0; ADAM17 inh: 2

Results for Nn1cnnc1N/N=C/c1ccc(Cl)c([N+](=O)[O-])c1 ?
rCAG RNA binder: 7; AHR activator: 15; NR3A LBD binder: -2; ADAM10 inh: 10; KLK7 zymogen act: 0; ADAM17 inh: 3

How did COc1ccc(OCC(=O)Nc2ccc(NC(=O)c3cccs3)c(OC)c2)cc1 do in these assays?
rCAG RNA binder: 2; AHR activator: 7; NR3A LBD binder: -5; ADAM10 inh: -6; KLK7 zymogen act: 0; ADAM17 inh: 0

What do the screens show for `O=C1NC(=O)C2C3C=CC(C12)C1C(=O)NC(=O)C31` (stereo not drawn)?
rCAG RNA binder: 1; ADAM10 inh: -17; KLK7 zymogen act: 0; ADAM17 inh: -5

How did O=C(O)c1ccc(/C=N/n2cc(-c3ccccc3)[nH]c2=S)cc1 do in these assays?
rCAG RNA binder: 0; AHR activator: 6; NR3A LBD binder: -1; ADAM10 inh: -20; KLK7 zymogen act: 1; ADAM17 inh: -10

Results for COc1ccc(CCNc2nc(-c3sc(C)nc3C)cs2)cc1OC ?
rCAG RNA binder: -1; AHR activator: 52*; NR3A LBD binder: -3; ADAM10 inh: -4; KLK7 zymogen act: 0; ADAM17 inh: -3

How did c1ccc(CC(Nc2cccnc2)c2ccccc2)cc1 (stereo not drawn) do in these assays?
rCAG RNA binder: -1; ADAM10 inh: -11; KLK7 zymogen act: 0; ADAM17 inh: -5

How did O=C(Nc1ccc2c(c1)CCC2)Nc1ccccc1Cl do in these assays?
rCAG RNA binder: 4; AHR activator: 1; NR3A LBD binder: 10*; ADAM10 inh: 7; KLK7 zymogen act: 0; ADAM17 inh: 1

What do the screens show for `O=C(N/N=C/c1ccc[nH]1)c1cc2ccccc2cc1O`?
rCAG RNA binder: 33; AHR activator: 21; NR3A LBD binder: 11*; ADAM10 inh: -11; KLK7 zymogen act: -3; ADAM17 inh: -3

Results for COc1cc(-c2noc(C)c2/C=C/c2ccc(N)cc2)cc(OC)c1OC ?
rCAG RNA binder: -2; AHR activator: 71*; NR3A LBD binder: -2; ADAM10 inh: -2; KLK7 zymogen act: 1; ADAM17 inh: 2

How did Cc1ccc(Cl)cc1NC(=O)CSc1sc2c(O)cc(=O)[nH]c2c1C#N do in these assays?
rCAG RNA binder: 35*; AHR activator: 7; NR3A LBD binder: -6; ADAM10 inh: -17; KLK7 zymogen act: 1; ADAM17 inh: -6

What do the screens show for `CC(C)=CCC12Oc3cc(O)ccc3C1(O)Oc1cc(O)c([C@H]3C=C(C)CC(c4ccc(O)cc4O)[C@H]3C(=O)c3ccc(O)cc3O)c(O)c1C2=O` (stereo partly drawn)?
AHR activator: 1; NR3A LBD binder: 68*

What do the screens show for `COC(=O)C1=C(C)N(C)C(=NCc2ccc3c(c2)OCO3)NC1c1ccc(Cl)cc1` (stereo not drawn)?
rCAG RNA binder: 12; ADAM10 inh: -8; KLK7 zymogen act: 0; ADAM17 inh: -1

What do the screens show for `COc1ccc(-c2[nH]c(-c3ccc(C(=O)O)cc3)nc2-c2ccccc2)cc1`?
rCAG RNA binder: 25; AHR activator: -1; NR3A LBD binder: 1; ADAM10 inh: inactive; KLK7 zymogen act: 3; ADAM17 inh: inactive

What do the screens show for `CSCCC(C(=O)Nc1c(C)cccc1C)N1CCN(c2ccc(C(F)(F)F)cn2)CC1` (stereo not drawn)?
rCAG RNA binder: 2; ADAM10 inh: -3; KLK7 zymogen act: 1; ADAM17 inh: 0

What do the screens show for `Cc1ccccc1CS(=O)(=O)Cc1ccc(C(=O)Nc2cccc(Cl)c2F)o1`?
rCAG RNA binder: 6; ADAM10 inh: 5; KLK7 zymogen act: 0; ADAM17 inh: 4

What do the screens show for `O=C1C(Oc2ccccc2)C(c2ccc3c(c2)OCO3)N1CCc1ccc(F)cc1` (stereo not drawn)?
rCAG RNA binder: 0; AHR activator: 71*; NR3A LBD binder: 13*; ADAM10 inh: 1; KLK7 zymogen act: 0; ADAM17 inh: 1

How did COc1ccc(/C=N/Nc2ncnc3c2[nH]c2ccccc23)c(OC)c1OC do in these assays?
rCAG RNA binder: 17; AHR activator: 72*; NR3A LBD binder: -1; ADAM10 inh: -30; KLK7 zymogen act: -1; ADAM17 inh: -8

What do the screens show for `COc1ccc2cc(C(=O)Nc3ccc(F)cc3)sc(=O)c2c1OC`?
rCAG RNA binder: 3; AHR activator: -2; NR3A LBD binder: 21*; ADAM10 inh: -10; KLK7 zymogen act: 1; ADAM17 inh: -1

How did O=C(NNS(=O)(=O)c1ccc(Br)cc1)c1sccc1-n1cccc1 do in these assays?
rCAG RNA binder: 6; AHR activator: 3; NR3A LBD binder: 14*; ADAM10 inh: -1; KLK7 zymogen act: 0; ADAM17 inh: 0

What do the screens show for `C=CCOc1ccc(CNn2c(C)n[nH]c2=S)cc1OC`?
rCAG RNA binder: -3; AHR activator: 6; NR3A LBD binder: 0; ADAM10 inh: 0; KLK7 zymogen act: 1; ADAM17 inh: -2

Results for CC(=O)Nc1ccc(NC(=O)Nc2cccc3ccccc23)cc1 ?
rCAG RNA binder: 3; AHR activator: 1; NR3A LBD binder: 0; ADAM10 inh: -37; KLK7 zymogen act: -1; ADAM17 inh: -22

What do the screens show for `COc1cccc(CNC(=O)Cn2c(-c3ccccc3)cc(C(C)=O)c2C)c1OC`?
rCAG RNA binder: 2; ADAM10 inh: 5; KLK7 zymogen act: -1; ADAM17 inh: 6

How did COc1ccc(OCC(C)CN2CCC(C(O)(c3ccccc3)c3ccccc3)CC2)cc1 (stereo not drawn) do in these assays?
rCAG RNA binder: 1; ADAM10 inh: 6; KLK7 zymogen act: 0; ADAM17 inh: 7

How did O=[N+]([O-])c1ccc(/C=N/NC(=S)Nc2ccc(Cl)cc2Cl)s1 do in these assays?
rCAG RNA binder: 13; AHR activator: 17; NR3A LBD binder: 11*; ADAM10 inh: 2; KLK7 zymogen act: -1; ADAM17 inh: 0

What do the screens show for `CCCNc1nc(C)nc2c1cnn2CCc1ccccc1`?
rCAG RNA binder: -5; AHR activator: 68*; NR3A LBD binder: 0; ADAM10 inh: -5; KLK7 zymogen act: 0; ADAM17 inh: -1
